Source: PubChem BioAssay (NCATS)
Records with an inconclusive call do not appear. Calls of active or inactive are those of the source. The call rests on the fitted dose curve; in most records, active means well fitted inhibition curve with a large enough effect; inconclusive means small, poorly fitted or top-dose-only effect; inactive means no such curve, though single readings can be large or run the other way.

molecular target: Rap guanine nucleotide exchange factor 3 (Homo sapiens) (UniProt O95398); experiment: Confirmatory qHTS for antagonist of cAMP-regulated guanine nucleotide exchange factor 3 (EPAC1) (AID 1645880); settings: EPAC1 Rap1B-BODIPY-GDP exchange, fluorescence; activity, negative = inhibition: at 115 µM (top of the series); further: nearly all actives have a fitted effect of over 55% in size;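 on activity, negative = inhibition: plate controls were DMSO only for no effect and full effect of the ATA control for full effect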
How it was run: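 Released BODIPY-GDP fluoresces less than Rap1-bound BODIPY-GDP; the signal is followed at 480/540 nm at 5-min intervals over 30 min, after 5 min at room temperature. Reactions contain 100 nM EPAC1, 250 nM RAP1B-BODIPY-GDP and 50 uM GDP; results are normalized to ATA and DMSO.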
Potency means the concentration at half of the fitted maximal effect.

Chain of Rap guanine nucleotide exchange factor 3 (Homo sapiens) (O95398 whole entry, looked up): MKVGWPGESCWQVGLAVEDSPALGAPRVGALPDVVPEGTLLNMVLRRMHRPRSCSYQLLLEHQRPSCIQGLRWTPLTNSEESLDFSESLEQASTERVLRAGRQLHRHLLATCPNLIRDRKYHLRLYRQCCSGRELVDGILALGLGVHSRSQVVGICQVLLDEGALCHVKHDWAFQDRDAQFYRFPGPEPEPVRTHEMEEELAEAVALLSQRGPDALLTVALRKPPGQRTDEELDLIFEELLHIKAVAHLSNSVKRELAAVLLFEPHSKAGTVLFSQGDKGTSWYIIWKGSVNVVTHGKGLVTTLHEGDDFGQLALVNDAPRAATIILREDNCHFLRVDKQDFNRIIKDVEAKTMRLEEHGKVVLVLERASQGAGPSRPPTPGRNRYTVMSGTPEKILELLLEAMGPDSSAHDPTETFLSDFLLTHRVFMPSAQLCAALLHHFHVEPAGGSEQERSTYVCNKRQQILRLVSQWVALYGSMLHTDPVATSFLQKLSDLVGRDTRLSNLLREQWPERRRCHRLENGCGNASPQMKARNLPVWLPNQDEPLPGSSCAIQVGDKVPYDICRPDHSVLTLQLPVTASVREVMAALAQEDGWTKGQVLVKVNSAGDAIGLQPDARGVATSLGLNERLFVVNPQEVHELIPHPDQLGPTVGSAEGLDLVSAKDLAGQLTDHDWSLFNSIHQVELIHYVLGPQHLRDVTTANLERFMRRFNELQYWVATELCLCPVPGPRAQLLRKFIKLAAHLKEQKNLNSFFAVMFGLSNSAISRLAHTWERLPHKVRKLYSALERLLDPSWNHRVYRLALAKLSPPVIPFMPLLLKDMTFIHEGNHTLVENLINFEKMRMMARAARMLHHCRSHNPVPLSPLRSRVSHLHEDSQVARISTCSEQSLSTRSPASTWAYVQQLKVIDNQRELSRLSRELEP

| Structure (SMILES) | activity, negative = inhibition | Potency |
| --- | --- | --- |
| CN1/C(=C\C=C(/C#N)C(=O)Nc2ccc(Cl)cc2)C(C)(C)c2ccccc21 | -6.56% (inactive) |  |
| COc1cc(/C=C2\SC(=Nc3ccc(Cl)c(C(=O)O)c3)NC2=O)c(Br)c(Br)c1O |  | 2.82 µM (active) |
| Cc1cnc(C(=O)OCC(=O)Nc2ccc(Oc3ccccc3)cc2)cn1 | -9.99% (inactive) |  |
| COc1ccc(N=C2NC(=O)S/C2=C\c2ccc(N(C)C)cc2)cc1 | -28.9% (inactive) |  |
| Cc1ccc(N(C(=O)c2ccccc2Cl)C2=NC(C)CS2)c(C)c1 (stereo not given) | -23.8% (inactive) |  |
| CC(=O)c1ccc(NC(=O)c2ccc3c(c2)C(=O)N(c2ccccn2)C3=O)cc1 |  | 8.49 µM (active) |
| O=C(c1ccco1)N1CCn2cccc2C1c1ccccc1 (stereo not given) | -10.6% (inactive) |  |
| CCOC(=O)c1c(NC(=O)CSc2nc3ccc(C)cc3[nH]2)sc2c1CC(C)(C)NC2(C)C | -31.9% (inactive) |  |
| C[C@@H]1CC=C[C@H]2[C@H]1C(=O)N(Cc1ccccc1)[C@H]2c1ccc(-c2ccoc2)cc1F | -28.6% (inactive) |  |
| O=C(O)c1ccccc1N=N/C(=N/Nc1cc(S(=O)(=O)O)ccc1O)c1ccccc1 |  | 44.7 µM (active) |
| CCC(=O)NC(c1cccs1)c1cc([N+](=O)[O-])c2cccnc2c1O (stereo not given) |  | 42.6 µM (active) |
| COC(C(=O)Nc1ccc(Br)cc1F)c1ccccc1 (stereo not given) | -27.6% (inactive) |  |
| O=C(O)CSc1cc(NS(=O)(=O)c2ccc(Cl)cc2)c2ccccc2c1O |  | 75.7 µM (active) |
| COc1ccc(NC(=O)COC(=O)c2ccc(S(=O)(=O)N(C)c3ccccc3OC)cc2)cc1OC | -20% (inactive) |  |
| O=C(Cc1c(Cl)cccc1Cl)Nc1ccc(S(=O)(=O)Nc2ncccn2)cc1 | -3.73% (inactive) |  |
